Data from PubChem BioAssay.
Inconclusive results are not listed. Active and inactive are the calls of the source.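 The calls were made as follows, unless noted: active = normalized viability below 100% at a tested concentration; inactive = the rest.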

Legend:
[1] = viability loss in pontine glioma line – cell-based, SU-DIPG-XVII, MIPE5.0, CellTiter-Glo, qHTS, dose response (AID 1347060; cut-off not given, nearly all actives have AC50 up to about 26 µM;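 as to AC50: cells exposed to compound for 48 hours before viability readout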); settings: CellTiter-Glo ATP luminescence
[2] = viability loss in pontine glioma line – cell-based, SU-DIPG-IV, MIPE4.0, CellTiter-Glo, qHTS, dose response (AID 1347063; cut-off not given, nearly all actives have AC50 up to about 30 µM;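 also: compound exposure lasted 48 hours before the viability readout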); settings: CellTiter-Glo ATP luminescence
[3] = viability loss in pontine glioma line – cell-based, SU-DIPG-XIII, MIPE5.0, CellTiter-Glo, qHTS, dose response (AID 1347064; cut-off not given, nearly all actives have AC50 up to about 23 µM;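 as to AC50: cells exposed to compound for 48 hours before the viability read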); settings: CellTiter-Glo ATP luminescence
[4] = viability loss in pontine glioma line – cell-based, SU-DIPG-XXV, MIPE5.0, CellTiter-Glo, qHTS, dose response (AID 1347065; cut-off not given, nearly all actives have AC50 up to about 26 µM;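 also: cells exposed to compound for 48 hours before ATP readout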); settings: CellTiter-Glo ATP luminescence
[5] = compounds altering HSF1 focus formation in cells – imaging, Selleck Cancer Library (AID 1347162; in the data active = plate-normalised HSF1 focus index below about 0.46); settings: human cells, HSF1 nuclear foci imaging, at 10 µM; SSMD: measured here: HSF1 foci SSMD mean; cell count: measured here: cell number; plate-normalised HSF1 focus index: stronger effect = lower value
[6] = JHH-DIPG-1 glioma cell viability, MIPE5.0 library, CellTiter-Glo luminescence, qHTS (AID 1347067; cut-off not given, nearly all actives have AC50 up to about 26 µM;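 also: cells exposed to compound for 48 hours before readout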); settings: JHH-DIPG-1 glioma viability, CellTiter-Glo ATP luminescence
[7] = growth inhibition of DIPG cells – cell-based, MIPE5.0 library, qHTS (AID 1347068; cut-off not given, nearly all actives have IC50 up to about 30 µM;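 as to IC50: cells exposed to compound for 48 hours before viability readout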); settings: SU-DIPG-XXV viability
[8] = viability loss with induced miR-34 in A549 – imaging, A549 dox-inducible miR-34, nuclei and caspase counts, primary screen (AID 1347080;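 active = compounds whose cell count with miR-34 switched on is under 0.7 times the count with it off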); settings: A549 miR-34 inducible, Hoechst nuclei count, 48 h
[9] = MELAS cybrid and Rieske KO viability enhancers – cell-based, MELAS cybrids, Rieske KO mouse fibroblasts, CellTiter-Glo, primary screen (AID 1508586;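 active = mean z-score across replicates of 1.96 or higher in either the MELAS or the Rieske mutant cell line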;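 also: z relative to plate mean and SD of compound and empty wells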); settings: low glucose
[10] = growth inhibition of DIPG cells – cell-based, MIPE4.0 library, CellTiter-Glo luminescence, qHTS (AID 1347066; cut-off not given, nearly all actives have AC50 up to about 30 µM;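 also: cells exposed to compound for 48 hours before readout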); settings: SU-DIPG-VI viability, CellTiter-Glo ATP luminescence
[11] = drug combination growth inhibition, ovarian cancer – cell-based, oncology-focused library, rucaparib conditional, profiling panel (AID 1508598); settings: patient-derived ovarian cancer cells, CellTiter-Glo viability, 144 h, stronger effect = lower value
[12] = stronger effect = lower value, cell number ratio, induced over uninduced
[13] = measured here: relative caspase fold change +Dox/-Dox
[14] = measured here: total cells with miR-34 induction, stronger effect = lower value
[15] = measured here: total cells without miR-34 induction
[16] = MELAS cybrid survival, CellTiter-Glo 48 h, stronger effect = higher value
[17] = Rieske KO mouse fibroblast survival, CellTiter-Glo 72 h
[18] = at 0.000305 µM, OCI-C5x cells, with rucaparib 10 µM, 100% = cells with rucaparib alone
[19] = at 0.000305 µM, OCI-C5x cells, without rucaparib
[20] = at 0.000305 µM, OCI-P5x cells, with rucaparib 20 µM, 100% = cells with rucaparib alone
[21] = at 0.000305 µM, OCI-P5x cells, without rucaparib
[22] = at 0.00122 µM, OCI-C5x cells, with rucaparib 10 µM, 100% = cells with rucaparib alone
[23] = at 0.00122 µM, OCI-C5x cells, without rucaparib
[24] = at 0.00122 µM, OCI-P5x cells, with rucaparib 20 µM, 100% = cells with rucaparib alone
[25] = at 0.00122 µM, OCI-P5x cells, without rucaparib
[26] = at 0.00488 µM, OCI-C5x cells, with rucaparib 10 µM, 100% = cells with rucaparib alone
[27] = at 0.00488 µM, OCI-C5x cells, without rucaparib
[28] = at 0.00488 µM, OCI-P5x cells, with rucaparib 20 µM, 100% = cells with rucaparib alone
[29] = at 0.00488 µM, OCI-P5x cells, without rucaparib
[30] = at 0.0195 µM, OCI-C5x cells, with rucaparib 10 µM, 100% = cells with rucaparib alone
[31] = at 0.0195 µM, OCI-C5x cells, without rucaparib
[32] = at 0.0195 µM, OCI-P5x cells, with rucaparib 20 µM, 100% = cells with rucaparib alone
[33] = at 0.0195 µM, OCI-P5x cells, without rucaparib
[34] = at 0.0781 µM, OCI-C5x cells, with rucaparib 10 µM, 100% = cells with rucaparib alone
[35] = at 0.0781 µM, OCI-C5x cells, without rucaparib
[36] = at 0.0781 µM, OCI-P5x cells, with rucaparib 20 µM, 100% = cells with rucaparib alone
[37] = at 0.0781 µM, OCI-P5x cells, without rucaparib
[38] = at 0.313 µM, OCI-C5x cells, with rucaparib 10 µM, 100% = cells with rucaparib alone
[39] = at 0.313 µM, OCI-C5x cells, without rucaparib
[40] = at 0.313 µM, OCI-P5x cells, with rucaparib 20 µM, 100% = cells with rucaparib alone
[41] = at 0.313 µM, OCI-P5x cells, without rucaparib
[42] = at 1.25 µM, OCI-C5x cells, with rucaparib 10 µM, 100% = cells with rucaparib alone
[43] = at 1.25 µM, OCI-C5x cells, without rucaparib
[44] = at 1.25 µM, OCI-P5x cells, with rucaparib 20 µM, 100% = cells with rucaparib alone
[45] = at 1.25 µM, OCI-P5x cells, without rucaparib
[46] = at 5 µM, OCI-C5x cells, with rucaparib 10 µM, 100% = cells with rucaparib alone
[47] = at 5 µM, OCI-C5x cells, without rucaparib
[48] = at 5 µM, OCI-P5x cells, with rucaparib 20 µM, 100% = cells with rucaparib alone
[49] = at 5 µM, OCI-P5x cells, without rucaparib

COc1ccc(-c2cc3nccn3c(Nc3ncccc3C(N)=O)n2)cc1OC
6940: cell count [5]
-0.302: SSMD [5]
inactive: plate-normalised HSF1 focus index [5] 0.994
active: AC50 [1] 11.8 µM | AC50 [2] 3.32 µM | AC50 [3] 4.68 µM | AC50 [4] 5.25 µM

CCOc1cc(C(C)(C)C)ccc1C1=N[C@@](C)(c2ccc(Cl)cc2)[C@@](C)(c2ccc(Cl)cc2)N1C(=O)N1CCN(CC(=O)N2CCOCC2)CC1
active: AC50 [1] 11.5 µM | AC50 [3] 14.5 µM | AC50 [4] 10.3 µM

CC(C)(O)CC(=O)NCCn1ccc2ncnc(Nc3ccc(Oc4cccc(C(F)(F)F)c4)c(Cl)c3)c21
active: AC50 [1] 18.6 µM | AC50 [2] 26.4 µM | AC50 [4] 26.3 µM | AC50 [6] 20.9 µM | IC50 [7] 23.5 µM
0.83: z-score [9, 17]
0.647: fold change [8, 13]
8420: cell count [8, 15]
8120: cell count [8, 14]
inactive: fold change [8, 12] 0.965 | z-score [9, 16] -0.328

CCn1c(=O)c(-c2ccn[nH]2)cc2c(C)nc(N)nc21
active: AC50 [1] 7.42 µM | AC50 [3] 5.9 µM | AC50 [4] 4.17 µM

Cc1cc(-c2nc3cc(F)ccc3s2)ccc1NC(=O)[C@@H](N)CCCCN
active: AC50 [1] 20.9 µM | AC50 [3] 20.9 µM

O=C1NC(=O)[C@@H](c2cn3c4c(cccc24)CCC3)[C@@H]1c1c[nH]c2ccccc12
active: AC50 [1] 1.05 µM | AC50 [2] 13.2 µM | AC50 [4] 1.48 µM | AC50 [10] 23.5 µM

CN(C)CC(=O)N1CCC(c2ccc(NC(=O)c3ncc(C#N)[nH]3)c(C3=CCCCC3)c2)CC1
inactive: outcome [6] | outcome [7]
active: AC50 [1] 23.5 µM | AC50 [2] 20.9 µM | AC50 [4] 20.9 µM | AC50 [10] 18.7 µM

CS(=O)(=O)N1CCc2c(-c3cnc(N)nc3)nc(N3CCOCC3)nc21
inactive: fold change [8, 12] 0.998 | plate-normalised HSF1 focus index [5] 0.883 | viability [11, 18] 100% | viability [11, 19] 117% | viability [11, 20] 117% | viability [11, 21] 109% | viability [11, 22] 103% | viability [11, 23] 117% | viability [11, 24] 115% | viability [11, 25] 111% | viability [11, 27] 111% | viability [11, 28] 113% | viability [11, 29] 112% | viability [11, 30] 106% | viability [11, 31] 125% | viability [11, 32] 115% | viability [11, 33] 111% | viability [11, 35] 115% | viability [11, 36] 112% | viability [11, 37] 110% | viability [11, 39] 105% | viability [11, 40] 109% | viability [11, 41] 107% | viability [11, 43] 118%
0.485: fold change [8, 13]
3180: cell count [8, 14] | cell count [8, 15]
7210: cell count [5]
active: AC50 [1] 1.86 µM | AC50 [2] 0.148 µM | AC50 [3] 1.18 µM | AC50 [4] 0.525 µM | IC50 [7] 0.934 µM | z-score [9, 16] 3.23 | viability [11, 26] 96.5% | viability [11, 34] 87.7% | viability [11, 38] 91.8% | viability [11, 42] 75.9% | viability [11, 44] 66.8% | viability [11, 45] 97% | viability [11, 46] 39.2% | viability [11, 47] 56% | viability [11, 48] 16% | viability [11, 49] 16.9%
-1.3: z-score [9, 17]
-3.29: SSMD [5]

O=C(CCCCCCC(=O)Nc1ccc([C@H]2O[C@@H](CSc3nc(-c4ccccc4)c(-c4ccccc4)o3)C[C@@H](c3ccc(CO)cc3)O2)cc1)NO
inactive: outcome [1] | outcome [4] | outcome [6] | outcome [7] | viability [11, 18] 114% | viability [11, 19] 141% | viability [11, 21] 111% | viability [11, 22] 112% | viability [11, 23] 131% | viability [11, 25] 114% | viability [11, 26] 115% | viability [11, 27] 132% | viability [11, 29] 108% | viability [11, 30] 112% | viability [11, 31] 130% | viability [11, 34] 112% | viability [11, 35] 139% | viability [11, 36] 102% | viability [11, 37] 106% | viability [11, 38] 116% | viability [11, 39] 137% | viability [11, 40] 104% | viability [11, 41] 109% | viability [11, 42] 110% | viability [11, 43] 139% | viability [11, 44] 106% | viability [11, 45] 116% | viability [11, 46] 128% | viability [11, 47] 158% | viability [11, 49] 108%
active: AC50 [2] 13.2 µM | viability [11, 20] 97.6% | viability [11, 24] 90.6% | viability [11, 28] 90% | viability [11, 32] 72% | viability [11, 33] 79.1% | viability [11, 48] 21.1%

O=C(Nc1ccc(OC(F)(F)Cl)cc1)c1cnc(N2CC[C@@H](O)C2)c(-c2ccn[nH]2)c1
inactive: outcome [3]
active: AC50 [1] 23.5 µM

CC(C)=CCC/C(C)=C/CC/C(C)=C/CSc1ccccc1C(=O)O
active: AC50 [2] 0.526 µM
2.56: SSMD [5]
inactive: outcome [1] | outcome [6] | outcome [7] | plate-normalised HSF1 focus index [5] 1.15
6790: cell count [5]

OCCn1cc(-c2ccc3c(c2)CC/C3=N\O)c(-c2ccncc2)n1
6750: cell count [5]
1.73: SSMD [5]
active: AC50 [1] 14.8 µM
inactive: outcome [2] | outcome [7] | plate-normalised HSF1 focus index [5] 1.09

CCNC(=O)Nc1ccc(-c2nc3c(c(N4CCOC[C@@H]4C)n2)CCN(C2COC2)C3)cc1
active: AC50 [1] 2.95 µM | AC50 [2] 0.332 µM | AC50 [4] 1.32 µM

Cc1nc([C@](C)(O)CO)sc1-c1cnc(N)c(O[C@H](C)c2cc(F)ccc2-n2nccn2)c1
active: AC50 [1] 8.33 µM | AC50 [3] 1.48 µM | AC50 [4] 2.63 µM
